Source: PubChem BioAssay AID1159580 (chemical genetic matrix, 2015)
Among all 5,500 compounds or so, about 2,000 (36%) were called active. About 18% were inconclusive and are not listed. No stated cut-off is given here; in the data, active means normalized growth mostly below about 0.91 (no sharp cut-off); inconclusive means no clear call, values can overlap the other calls; inactive means mostly above about 0.92. The list shows a part of the results.

Assay: chemical genetic growth profiling, strain panel (AID 1159580);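 further: tested at 20 µM; growth read once vehicle control cultures reached saturation at 30 °C; 1 = growth at the plate median or of vehicle wells; lower values mean less growth of the strain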
Conditions: growth OD

Measured: normalized growth

COc1ccc2ccc(=O)oc2c1CC=C(C)C
active: S. cerevisiae deletion strains, locus YAL026C, strain drs2, hits give low values 0.883 | S. cerevisiae deletion strains, locus YAL030W, strain snc1, hits give low values 0.92 | S. cerevisiae deletion strains, locus YBL061C, strain skt5, hits give low values 0.912 | S. cerevisiae deletion strains, locus YBR009C, strain hhf1, hits give low values 0.769 | S. cerevisiae deletion strains, locus YBR021W, strain FUR4, hits give low values 0.662 | S. cerevisiae deletion strains, locus YBR023C, strain chs3, hits give low values 0.843 | S. cerevisiae deletion strains, locus YBR229C, strain ROT2, hits give low values 0.885 | S. cerevisiae deletion strains, locus YBR231C, strain swc5, hits give low values 0.866 | S. cerevisiae deletion strains, locus YBR279W, strain paf1, hits give low values 0.929 | S. cerevisiae deletion strains, locus YCL011C, strain gbp2, hits give low values 0.787 | S. cerevisiae deletion strains, locus YCL016C, strain dcc1, hits give low values 0.891 | S. cerevisiae deletion strains, locus YCL029C, strain bik1, hits give low values 0.826 | S. cerevisiae deletion strains, locus YCL061C, strain MRC1, hits give low values 0.835 | S. cerevisiae deletion strains, locus YCL069W, strain vba3, hits give low values 0.919 | S. cerevisiae deletion strains, locus YCR088W, strain abp1, hits give low values 0.915 | S. cerevisiae deletion strains, locus YDL035C, strain GPR1, hits give low values 0.794 | S. cerevisiae deletion strains, locus YDL040C, strain nat1, hits give low values 0.91 | S. cerevisiae deletion strains, locus YDL074C, strain BRE1, hits give low values 0.752 | S. cerevisiae deletion strains, locus YDL101C, strain DUN1, hits give low values 0.768 | S. cerevisiae deletion strains, locus YDL192W, strain arf1, hits give low values 0.794 | S. cerevisiae deletion strains, locus YDR001C, strain nth1, hits give low values 0.909 | S. cerevisiae deletion strains, locus YDR101C, strain arx1, hits give low values 0.823 | S. cerevisiae deletion strains, locus YDR137W, strain rgp1, hits give low values 0.715 | S. cerevisiae deletion strains, locus YDR159W, strain sac3, hits give low values 0.771 | S. cerevisiae deletion strains, locus YDR162C, strain NBP2, hits give low values 0.645 | S. cerevisiae deletion strains, locus YDR318W, strain mcm21, hits give low values 0.741 | S. cerevisiae deletion strains, locus YDR388W, hits give low values 0.89 | S. cerevisiae deletion strains, locus YDR392W, strain spt3, hits give low values 0.396 | S. cerevisiae deletion strains, locus YDR502C, strain sam2, hits give low values 0.788 | S. cerevisiae deletion strains, locus YEL003W, strain gim4, hits give low values 0.832 | S. cerevisiae deletion strains, locus YEL061C, strain CIN8, hits give low values 0.774 | S. cerevisiae deletion strains, locus YER016W, strain bim1, hits give low values 0.91 | S. cerevisiae deletion strains, locus YER110C, hits give low values 0.873 | S. cerevisiae deletion strains, locus YER155C, strain BEM2 (second series), hits give low values 0.434 | S. cerevisiae deletion strains, locus YER155C, strain BEM2, hits give low values 0.657 | S. cerevisiae deletion strains, locus YER167W, strain BCK2, hits give low values 0.561 | S. cerevisiae deletion strains, locus YGL078C, strain dbp3, hits give low values 0.917 | S. cerevisiae deletion strains, locus YGL086W, strain mad1, hits give low values 0.844 | S. cerevisiae deletion strains, locus YGL167C, strain pmr1, hits give low values 0.908 | S. cerevisiae deletion strains, locus YGL227W, strain vid30, hits give low values 0.875 | S. cerevisiae deletion strains, locus YGL240W, strain doc1, hits give low values 0.701 | S. cerevisiae deletion strains, locus YGL248W, strain PDE1, hits give low values 0.704 | S. cerevisiae deletion strains, locus YGL253W, strain hxk2, hits give low values 0.818 | S. cerevisiae deletion strains, locus YGR135W, strain pre9, hits give low values 0.75 | S. cerevisiae deletion strains, locus YGR252W, strain gcn5, hits give low values 0.583 | S. cerevisiae deletion strains, locus YHR013C, strain ard1, hits give low values 0.801 | S. cerevisiae deletion strains, locus YHR030C, strain SLT2, hits give low values 0.831 | S. cerevisiae deletion strains, locus YHR079C, strain IRE1 (second series), hits give low values 0.896 | S. cerevisiae deletion strains, locus YHR094C, strain hxt1, hits give low values 0.898 | S. cerevisiae deletion strains, locus YHR129C, strain ARP1, hits give low values 0.741 | S. cerevisiae deletion strains, locus YHR142W, strain chs7, hits give low values 0.739 | S. cerevisiae deletion strains, locus YHR200W, strain rpn10, hits give low values 0.812 | S. cerevisiae deletion strains, locus YIL066C, strain RNR3, hits give low values 0.622 | S. cerevisiae deletion strains, locus YIL125W, strain kgd1, hits give low values 0.888 | S. cerevisiae deletion strains, locus YIR030C, strain dcg1, hits give low values 0.841 | S. cerevisiae deletion strains, locus YJL092W, strain hpr5, hits give low values 0.896 | S. cerevisiae deletion strains, locus YJL095W, strain BCK1, hits give low values 0.566 | S. cerevisiae deletion strains, locus YJL129C, strain trk1, hits give low values 0.866 | S. cerevisiae deletion strains, locus YJL134W, strain LCB3, hits give low values 0.921 | S. cerevisiae deletion strains, locus YJL164C, strain tpk1, hits give low values 0.883 | S. cerevisiae deletion strains, locus YJL166W, strain qcr8, hits give low values 0.803 | S. cerevisiae deletion strains, locus YJL187C, strain SWE1 (second series), hits give low values 0.783 | S. cerevisiae deletion strains, locus YJR043C, strain POL32, hits give low values 0.538 | S. cerevisiae deletion strains, locus YKL009W, strain mrt4, hits give low values 0.873 | S. cerevisiae deletion strains, locus YKL068W, hits give low values 0.898 | S. cerevisiae deletion strains, locus YKL085W, strain MDH1 (second series), hits give low values 0.916 | S. cerevisiae deletion strains, locus YKL085W, strain MDH1, hits give low values 0.916 | S. cerevisiae deletion strains, locus YKR001C, strain vps1, hits give low values 0.589 | S. cerevisiae deletion strains, locus YKR026C, strain gcn3, hits give low values 0.906 | S. cerevisiae deletion strains, locus YKR091W, strain srl3, hits give low values 0.926 | S. cerevisiae deletion strains, locus YLL001W, strain dnm1, hits give low values 0.87 | S. cerevisiae deletion strains, locus YLL026W, hits give low values 0.857 | S. cerevisiae deletion strains, locus YLR027C, strain aat2, hits give low values 0.845 | S. cerevisiae deletion strains, locus YLR039C, strain RIC1, hits give low values 0.438 | S. cerevisiae deletion strains, locus YLR058C, strain SHM2, hits give low values 0.794 | S. cerevisiae deletion strains, locus YLR102C, strain apc9, hits give low values 0.891 | S. cerevisiae deletion strains, locus YLR221C, strain rsa3, hits give low values 0.871 | S. cerevisiae deletion strains, locus YLR258W, strain gsy2, hits give low values 0.848 | S. cerevisiae deletion strains, locus YLR262C, strain YPT6 (second series), hits give low values 0.642 | S. cerevisiae deletion strains, locus YLR262C, strain YPT6, hits give low values 0.476 | S. cerevisiae deletion strains, locus YLR268W, strain sec22, hits give low values 0.723 | S. cerevisiae deletion strains, locus YLR320W, strain mms22, hits give low values 0.607 | S. cerevisiae deletion strains, locus YLR330W, strain CHS5, hits give low values 0.658 | S. cerevisiae deletion strains, locus YLR342W, strain FKS1 (second series), hits give low values 0.705 | S. cerevisiae deletion strains, locus YLR357W, strain rsc2, hits give low values 0.761 | S. cerevisiae deletion strains, locus YLR370C, strain arc18, hits give low values 0.899 | S. cerevisiae deletion strains, locus YLR371W, strain rom2, hits give low values 0.889 | S. cerevisiae deletion strains, locus YLR418C, strain cdc73, hits give low values 0.492 | S. cerevisiae deletion strains, locus YML032C, strain rad52, hits give low values 0.779 | S. cerevisiae deletion strains, locus YML120C, strain ndi1, hits give low values 0.822 | S. cerevisiae deletion strains, locus YML124C, strain tub3, hits give low values 0.859 | S. cerevisiae deletion strains, locus YMR058W, strain fet3, hits give low values 0.89 | S. cerevisiae deletion strains, locus YMR078C, strain ctf18, hits give low values 0.891 | S. cerevisiae deletion strains, locus YMR125W, strain sto1, hits give low values 0.81 | S. cerevisiae deletion strains, locus YMR129W, hits give low values 0.904 | S. cerevisiae deletion strains, locus YMR205C, strain PFK2, hits give low values 0.659 | S. cerevisiae deletion strains, locus YMR223W, strain ubp8, hits give low values 0.797 | S. cerevisiae deletion strains, locus YMR263W, strain SAP30, hits give low values 0.826 | S. cerevisiae deletion strains, locus YNL067W, strain RPL9B, hits give low values 0.762 | S. cerevisiae deletion strains, locus YNL071W, strain lat1, hits give low values 0.672 | S. cerevisiae deletion strains, locus YNL153C, strain GIM3, hits give low values 0.713 | S. cerevisiae deletion strains, locus YNL233W, strain BNI4, hits give low values 0.567 | S. cerevisiae deletion strains, locus YNL271C, strain bni1, hits give low values 0.907 | S. cerevisiae deletion strains, locus YNL298W, strain CLA4, hits give low values 0.829 | S. cerevisiae deletion strains, locus YNL307C, strain MCK1, hits give low values 0.381 | S. cerevisiae deletion strains, locus YNL322C, strain KRE1 (second series), hits give low values 0.807 | S. cerevisiae deletion strains, locus YNL322C, strain KRE1, hits give low values 0.804 | S. cerevisiae deletion strains, locus YNR049C, strain mso1, hits give low values 0.914 | S. cerevisiae deletion strains, locus YNR052C, strain pop2, hits give low values 0.909 | S. cerevisiae deletion strains, locus YOL147C, strain pex11, hits give low values 0.726 | S. cerevisiae deletion strains, locus YOR001W, strain rrp6, hits give low values 0.889 | S. cerevisiae deletion strains, locus YOR069W, strain VPS5, hits give low values 0.89 | S. cerevisiae deletion strains, locus YOR070C, strain gyp1, hits give low values 0.917 | S. cerevisiae deletion strains, locus YOR136W, strain idh2, hits give low values 0.911 | S. cerevisiae deletion strains, locus YOR144C, strain elg1, hits give low values 0.855 | S. cerevisiae deletion strains, locus YOR184W, strain ser1, hits give low values 0.481 | S. cerevisiae deletion strains, locus YOR265W, strain rbl2, hits give low values 0.921 | S. cerevisiae deletion strains, locus YOR270C, strain vph1, hits give low values 0.532 | S. cerevisiae deletion strains, locus YOR290C, strain snf2, hits give low values 0.712 | S. cerevisiae deletion strains, locus YOR316C, strain cot1, hits give low values 0.864 | S. cerevisiae deletion strains, locus YPL078C, strain atp4, hits give low values 0.845 | S. cerevisiae deletion strains, locus YPR119W, strain clb2, hits give low values 0.888 | S. cerevisiae deletion strains, locus YPR163C, strain tif3, hits give low values 0.796 | S. cerevisiae deletion strains, locus YPR167C, strain met16, hits give low values 0.799 | S. cerevisiae deletion strains, strain wtn01, hits give low values 0.843 | S. cerevisiae strains, strain wild type, hits give low values 0.798
inactive: S. cerevisiae deletion strains, locus YAL021C, strain ccr4, hits give low values 1.02 | S. cerevisiae deletion strains, locus YBR171W, strain sec66, hits give low values 0.896 | S. cerevisiae deletion strains, locus YDL005C, strain med2, hits give low values 0.948 | S. cerevisiae deletion strains, locus YDL185W, strain tfp1, hits give low values 0.928 | S. cerevisiae deletion strains, locus YDR069C, strain doa4, hits give low values 1.03 | S. cerevisiae deletion strains, locus YDR195W, strain ref2 1.02 | S. cerevisiae deletion strains, locus YDR297W, strain sur2, hits give low values 0.934 | S. cerevisiae deletion strains, locus YDR334W, strain swr1, hits give low values 0.936 | S. cerevisiae deletion strains, locus YDR335W, strain msn5, hits give low values 0.95 | S. cerevisiae deletion strains, locus YEL037C, strain rad23, hits give low values 0.935 | S. cerevisiae deletion strains, locus YEL061C, strain CIN8 (second series), hits give low values 0.921 | S. cerevisiae deletion strains, locus YER015W, strain faa2, hits give low values 0.935 | S. cerevisiae deletion strains, locus YER111C, strain swi4, hits give low values 0.942 | S. cerevisiae deletion strains, locus YFR010W, strain ubp6, hits give low values 0.923 | S. cerevisiae deletion strains, locus YGL173C, strain kem1, hits give low values 0.94 | S. cerevisiae deletion strains, locus YHR027C, strain rpn1, hits give low values 0.957 | S. cerevisiae deletion strains, locus YIL073C, strain SPO22, hits give low values 0.85 | S. cerevisiae deletion strains, locus YJL095W, strain BCK1 (second series), hits give low values 0.936 | S. cerevisiae deletion strains, locus YJL115W, strain asf1, hits give low values 0.967 | S. cerevisiae deletion strains, locus YJL154C, strain vps35, hits give low values 0.944 | S. cerevisiae deletion strains, locus YJL168C, strain set2, hits give low values 0.941 | S. cerevisiae deletion strains, locus YJL187C, strain SWE1, hits give low values 0.937 | S. cerevisiae deletion strains, locus YKL160W, strain elf1, hits give low values 0.912 | S. cerevisiae deletion strains, locus YLL041C, strain sdh2, hits give low values 0.945 | S. cerevisiae deletion strains, locus YLR342W, strain FKS1, hits give low values 0.923 | S. cerevisiae deletion strains, locus YLR384C, strain iki3, hits give low values 0.957 | S. cerevisiae deletion strains, locus YML016C, strain PPZ1, hits give low values 0.926 | S. cerevisiae deletion strains, locus YMR231W, strain pep5, hits give low values 0.935 | S. cerevisiae deletion strains, locus YMR307W, strain GAS1, hits give low values 0.706 | S. cerevisiae deletion strains, locus YNL209W, strain ssb2, hits give low values 0.958 | S. cerevisiae deletion strains, locus YNL248C, strain rpa49, hits give low values 0.971 | S. cerevisiae deletion strains, locus YNL250W, strain rad50, hits give low values 0.918 | S. cerevisiae deletion strains, locus YOL012C, strain htz1 0.768 | S. cerevisiae deletion strains, locus YOR061W, strain CKA2, hits give low values 0.929 | S. cerevisiae deletion strains, locus YOR080W, strain dia2, hits give low values 0.93 | S. cerevisiae deletion strains, locus YOR083W, strain WHI5, hits give low values 0.895 | S. cerevisiae deletion strains, locus YOR106W, strain vam3, hits give low values 0.917 | S. cerevisiae deletion strains, locus YPL051W, strain arl3, hits give low values 0.931 | S. cerevisiae deletion strains, locus YPL106C, strain sse1, hits give low values 0.917 | S. cerevisiae deletion strains, locus YPL240C, strain hsp82, hits give low values 0.96 | S. cerevisiae deletion strains, locus YPR141C, strain kar3, hits give low values 0.937
